Screening results: PubChem BioAssay, Sanford-Burnham Center for Chemical Genomics
TROY signal inh = inhibitors of TROY-driven NF-kB signaling, primary screen, Q293 LMP1-TROYcd cells, NF-kB luciferase, uHTS; Q293 LMP1-TROYcd NF-kB luciferase reporter, 4 h; inhibition, % at 10 µM; 0.98% of 360,000 active; AID 1347056, 2019;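 active = compounds whose plate-normalised and pattern-corrected inhibition of the luciferase reporter signal at the single screening dose is 50% or more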
TWEAK-Fn14 inh = inhibitors of TWEAK-Fn14 signaling, primary screen, luciferase reporter cells, uHTS | TWEAK-stimulated Fn14 reporter cells, luciferase luminescence, 8 h | inhibition, % at 10 µM | 2% of 360,000 active | AID 1159606, 2016; in the data active = inhibition above about 50%
CF NFkB block = inhibitors of PAF-induced NF-kB signaling, primary screen, cell-based, GFP fluorescence, uHTS; 0.86% of 360,000 active; inhibition, % at 5 µM; KKLEB NF-kB-GFP reporter, GFP fluorescence overnight;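 active = at least 50% inhibition at 5 µM, scaled per plate between neutral and stimulator controls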;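 also: PAF is a Pseudomonas aeruginosa culture filtrate used as stimulus; plate controls were PAF-stimulated DMSO wells for no effect and unstimulated DMSO wells for full effect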
Peg3 prom inh = Peg3 promoter-driven luciferase inhibitors, primary screen, cell-based, HeLa, luciferase luminescence | HeLa PEG-Prom luciferase reporter, overnight | inhibition, % at 20 µM | 1.7% of 360,000 active;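 active = inhibition of at least 50% at 20 µM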
HIF-2a block = HIF-2a reporter inhibitors, primary screen, luminescence, 786-0 RCC cells; 786-0 RCC cells HIF-2a reporter, luciferase luminescence, overnight; inhibition, % at 18.8 µM; 0.72% of 360,000 active;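 active = inhibition of the luminescence signal of 40% or more relative to plate controls, in a single-dose primary screen at 18.75 µM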
KKLEB cytotox = cytotoxicity in KKLEB CF airway cells, primary screen, cytotoxicity control for CF NF-kB inhibitor project, cell-based, uHTS, fluorescence assay plates | 0.36% of 360,000 active | KKLEB CF airway cells viability, ATPlite luminescence, overnight; stronger effect = lower value; cells stimulated with P. aeruginosa culture filtrate | activity change (cytotoxicity), % at 5 µM;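 active = corrected activity change at or below -50% at 5 µM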
An asterisk follows results filed as active; · = no result shown. Hits are enriched below; roughly 4% of the tested compounds scored in any of these assays.

SMILES	TROY signal inh	TWEAK-Fn14 inh	CF NFkB block	Peg3 prom inh	HIF-2a block	KKLEB cytotox
CC[C@@H](C)C(C(=O)N1CCN(C(=O)OC(C)(C)C)CC1)n1cc(-c2cn([C@@H](C)C(=O)N3CCN(C(=O)OC(C)(C)C)CC3)nn2)nn1 (stereo not given in full)	54.6*	-21.6	13.4	-6.1	17.2	14.2
CC(C)(C)n1ncc2c(=O)n(Cc3cccc(Cn4cnc5c(cnn5C(C)(C)C)c4=O)c3F)cnc21	48.2	81.6*	16.3	14.6	20.4	2.3
Cc1cc(NC(=O)CSc2nc3c(sc4ccccc43)c(=O)n2CCCN2CCOCC2)n[nH]1	10.4	14.2	34.9	89.5*	15.6	-25.3
COC(=O)c1c(C)n(-c2ccccc2)c2ccc(O)cc12	17.6	16.9	26.2	22.4	9.4	7.3
N/C(=N\OC(=O)c1ccc(F)cc1)c1nonc1N	-69.9	-13.6	-13.8	-19.8	-31.1	5.9
CCOc1ccccc1C(=O)NC(C(=O)N(C)c1c(N)n(Cc2ccccc2)c(=O)[nH]c1=O)C(C)C (stereo not given)	3.3	3.4	-5.6	1.4	12.7	6.0
CCN1CCN(C(=O)C(Cc2ccccc2)NC(=O)c2ccc(Cl)c(S(=O)(=O)N(C)C)c2)CC1 (stereo not given)	11.8	12.4	-4.0	4.2	1.0	9.9
COCCN1C[C@@H](CO)O[C@@H](n2cnc3c(N4CCCC4)ncnc32)C1	-2.5	-23.5	-14.9	5.4	12.2	-1.6
Cc1sc2nc(SCc3ccc(C(=O)O)cc3)n(Cc3ccco3)c(=O)c2c1C	60.5*	38.0	22.3	15.2	13.2	-17.5
COc1cc(OC)c2c(-c3ccccc3)cc(=O)oc2c1C(CCN1CCCCC1)c1ccc(N(C)C)cc1 (stereo not given)	7.8	13.6	36.8	64.6*	11.8	-5.6
Cc1cccc(NC(=O)C(=O)NNC(=O)c2ccc(C(C)(C)C)cc2)c1	-3.5	-20.2	83.8*	0.5	-16.0	-61.5*
COc1ccc(CC(=O)N2CCOCC2)cc1	-14.6	99.2*	13.1	-0.2	1.6	-14.4
O=C(COc1ccc(Cl)cc1Br)N1CCN(c2ncccn2)CC1	4.4	-23.6	14.5	-15.5	-27.8	-24.3
COCc1cc(C)nc(OCC(=O)N/N=C/c2ccc(-c3cc([N+](=O)[O-])ccc3Cl)o2)c1C#N	24.3	-9.9	8.3	54.2*	2.2	-17.2
CN(CCc1ccccc1)C(=O)c1ccc(NC(=O)Cc2ccc(NC(=O)C3CCCN(S(=O)(=O)c4cccc([N+](=O)[O-])c4)C3)cc2)cc1 (stereo not given)	-0.2	-2.9	-16.0	-1.8	-2.4	-13.0
Cc1onc(-c2ccccc2Cl)c1C(=O)NNC(=O)c1cccc(F)c1	5.8	76.3*	4.7	0.3	11.0	-3.7
C=CCNC(=O)c1ccsc1N	·	·	·	·	7.8	·
COc1ccc(/C=C2\CC/C(=C\c3ccc(OC)c(OC)c3)C2=O)cc1OC	22.0	55.6*	-17.0	-122.0	-121.3	-41.4
CC(C)c1ccc(NC(=O)Nc2nc(CN)cs2)cc1	-58.2	-19.1	5.0	-270.1	-52.0	5.6
O=c1c2cc(NC(=S)NCCCN3CCC(Cc4ccccc4)CC3)ccc2nc2n1CCCCC2	18.4	-4.0	23.6	94.0*	10.2	-18.8
Cc1ccc(-c2ccccc2[C@@H]2C[C@H]3CN(C)C(=O)[C@]34CCCN24)o1	7.2	5.6	-1.8	7.1	7.6	17.7
Cc1ccc(S(=O)(=O)N2CC3C(=O)CC(c4ccccc4)N(S(=O)(=O)c4ccc(C)cc4)C3CC2c2cccc(Cl)c2)cc1 (stereo not given)	·	·	·	·	6.5	·
COc1ccc(C(CC(=O)c2ccc(C)cc2)Sc2ccccc2N)cc1 (stereo not given)	11.2	70.0*	3.2	-189.1	-150.4	-16.5
O=C(O)c1ccc(N/N=C/c2ccc(-c3ccccc3)cc2)cc1	-45.4	8.9	-0.7	-272.3	-311.8	8.3
Cc1onc(-c2ccccc2Cl)c1C(=O)Nc1ccc(-c2nnc3n2CCCCC3)cc1	-1.8	98.5*	15.2	10.6	13.1	1.0
SMILES	TROY signal inh	TWEAK-Fn14 inh	CF NFkB block	Peg3 prom inh	HIF-2a block	KKLEB cytotox
CN(Cc1ccco1)c1ncnc2ccc(-c3ccc4c(c3)OCO4)cc12	-28.4	2.6	34.5	43.1	12.2	-16.7
CCN(CCn1cccn1)C(=O)C1CCC(=O)N(CCN2CCOCC2)C1 (stereo not given)	5.4	0.8	21.4	15.9	13.6	-4.7
COc1ccc(NC(=O)CSc2nc3ccccc3c(=O)n2CCNC(C)=O)c(OC)c1	5.0	0.1	-2.8	7.8	0.2	0.1
COc1ccc(C)cc1S(=O)(=O)n1c([N+](=O)[O-])cnc1C	15.5	86.7*	-3.4	11.2	17.3	9.2
CN(C(=O)Nc1ccc(F)cc1)[C@H]1C[C@H]2c3[nH]c4ccccc4c3CCN2C(=O)[C@H]1CO	15.2	21.4	-21.4	-4.6	14.8	-1.3
COc1ccc(C2=NN(C(=O)CCC(=O)O)C(c3ccccc3F)C2)cc1 (stereo not given)	1.6	-0.4	12.6	-2.2	-6.6	3.3
CC(=O)Nc1ccc(C(=O)OCC(=O)c2cccc([N+](=O)[O-])c2)cc1	-20.6	14.1	13.8	-4.7	5.7	-1.1
COc1ccccc1NCC(O)Cn1c2ccccc2c2ccccc21 (stereo not given)	1.0	27.9	7.3	35.9	-3.8	-6.0
O=C(Nc1ccn(C2CCC(CO)O2)c(=O)n1)c1ccccc1 (stereo not given)	-1.5	5.2	-20.8	-15.3	-23.2	17.4
CCOC(=O)c1sc2nc(C)nc(N3CCN(S(=O)(=O)c4ccccc4)CC3)c2c1C	-13.5	7.2	-29.0	-47.3	-61.1	6.1
CCn1c2c(c3cc(OCC(C)C)ccc31)CCCC2=O	11.8	-15.9	12.5	8.8	10.3	-3.5
Cn1ccsc1=NC(=O)c1ccc(S(C)(=O)=O)c([N+](=O)[O-])c1	-9.3	26.6	34.6	78.3*	-2.2	-22.2
CC1C(=O)CCC1(C(=O)O)c1ccccc1 (stereo not given)	-2.5	97.8*	1.4	4.5	19.0	4.6
COC(=O)c1sc(NC(=S)NC(=O)c2ccccc2F)nc1C	21.1	52.3*	-4.4	-211.5	-188.8	7.5
COc1ccc(C(=O)O/N=C(\C)c2ccccc2)cc1	68.8*	-7.0	-4.7	-166.1	-174.5	5.4
